Assay outcomes (PubChem)
Sampled rows, rich in hits. Any-hit rate of the full collection: about 2.3%.
Mcl1-Noxa inh: disrupts binding of human Mcl-1 to Noxa peptide | Q07820 | TR-FRET Mcl-1/Noxa peptide binding, 2 h | inhibition, % at 21.7 µM | actives 1.5% (n = 220,000) | AID 1022;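 active = compounds that cut the protein-peptide binding signal by more than 50% relative to plate controls in a single-dose test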;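 also: His-tagged Mcl-1 with rhodamine Noxa BH3 peptide and terbium anti-His antibody; 0% = Mcl-1 plus Noxa peptide wells and 100% = peptide-only wells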
Target sequence (Q07820 whole entry, looked up): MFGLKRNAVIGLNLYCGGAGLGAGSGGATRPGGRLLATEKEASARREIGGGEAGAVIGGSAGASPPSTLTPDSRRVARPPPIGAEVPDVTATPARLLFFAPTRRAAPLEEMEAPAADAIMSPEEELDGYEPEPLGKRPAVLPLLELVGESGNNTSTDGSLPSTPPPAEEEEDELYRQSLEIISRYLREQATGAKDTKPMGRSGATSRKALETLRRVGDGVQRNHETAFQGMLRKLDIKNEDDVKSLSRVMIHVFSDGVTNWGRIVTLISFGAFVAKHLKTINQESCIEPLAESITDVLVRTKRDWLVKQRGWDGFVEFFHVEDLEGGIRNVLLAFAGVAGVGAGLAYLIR
Bim-Mcl-1: human Bim-Mcl-1 interaction inhibition | Q07820 | AID 1009 | inhibition, % at 10 µM | Bead-based flow cytometry, Bim peptide-Mcl-1 binding | actives 0.1% (n = 190,000); in the data active = inhibition above about 40%;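 also: 0% = no compound tracer wells and 100% = peptide blocker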
GLD-1 TGE inh: GLD-1-TGE RNA interaction inhibition (C. elegans); Q17339; purified GLD-1 + fluorescein TGE RNA, fluorescence polarization; inhibition, % at 5.96 µM; actives 0.44% (n = 320,000);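 active = percent inhibition above a per-plate cutoff, the plate mean of test compounds plus 3 SD, cut at about 30% in these data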;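 also: 0% = DMSO wells with GLD-1 and probe and 100% = wells lacking GLD-1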
MCL1 BIM primary: inhibitors of human MCL1 binding to BIM-BH3 peptide. actives 0.68% (n = 320,000). inhibition, % at 10.9 µM. Q07820. GST-MCL1 / FITC-Bim-BH3 fluorescence polarization;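 active = inhibition above the mean inhibition of all tested compounds plus 3 SD, set per campaign, cut at about 40% in these data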;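 also: 0% = DMSO wells and 100% = unlabeled Bim-BH3 peptide control; higher means more loss of mP so more displacement of Bim peptide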
Mcl1-Bid inh: Mcl-1/Bid interaction inhibition | Q07820 | TR-FRET Mcl-1/Bid-Dy647 peptide binding, 1536-well | inhibition, % at 21.7 µM | actives 0.97% (n = 220,000);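 active = compounds that cut the binding signal by more than half at the single screening dose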;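 also: His-tagged Mcl-1 with europium anti-His antibody binding Bid BH3 peptide; 0% = Mcl-1 plus peptide wells and 100% = peptide-only wells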
Bcl-xL primary: Bcl-xL (human) inhibition; Q07817; GST-Bcl-xL / FITC-Bim BH3 peptide fluorescence polarization; inhibition, % at 10.9 µM; actives 0.7% (n = 320,000);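 active = inhibition above the mean of all tested compounds plus 3 SD, cutoff set per campaign, cut at about 30% in these data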;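 also: 0% = DMSO wells and 100% = unlabeled Bim-BH3 peptide competitor; inhibitors lower millipolarization by displacing the labeled peptide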
Target sequence (Q07817 whole entry, looked up): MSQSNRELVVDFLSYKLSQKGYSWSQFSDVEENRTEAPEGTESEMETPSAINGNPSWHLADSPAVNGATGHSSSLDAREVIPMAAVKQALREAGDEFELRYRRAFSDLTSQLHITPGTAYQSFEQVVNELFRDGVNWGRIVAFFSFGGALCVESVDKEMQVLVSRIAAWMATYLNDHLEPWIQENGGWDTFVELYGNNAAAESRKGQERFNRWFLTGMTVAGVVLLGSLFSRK
An asterisk follows results filed as active; . = no result given.

SMILES | Mcl1-Noxa inh | Bim-Mcl-1 | GLD-1 TGE inh | MCL1 BIM primary | Mcl1-Bid inh | Bcl-xL primary
CCN(CC)c1ccc(NC(=O)COC(=O)/C=C/c2nc3ccccc3s2)cc1 | 56* | 0 | 7 | 2 | -3 | 4
COc1cc(/C=C2/NC(=O)N(c3cccc(Cl)c3)C2=O)ccc1O | 59* | 10 | -5 | 11 | -1 | -2
OC(CNC1CCCC1)COc1ccc(-c2ccccc2)cc1 (centres undefined) | 11 | 0 | 8 | 1 | -6 | 6
Cc1cc(C)c(C)c(OCCN2CCOCC2)c1 | . | . | 4 | 10 | . | 5
CC(/C=C1\SC(=S)N(NS(=O)(=O)c2ccc(C)cc2)C1=O)=C\c1ccccc1 | 94* | . | 4 | 2 | 66* | 7
COc1ccc(N(CC(=O)Nc2c(C)n(C)n(-c3ccccc3)c2=O)S(=O)(=O)c2ccc(C)cc2)cc1OC | . | . | 6 | -5 | . | 3
O=S(=O)(Nc1ccc(F)cc1)c1ccc(S(=O)(=O)N2CCOCC2)cc1 | . | . | 5 | . | . | .
Cc1cc(C(=O)OCC(=O)N(CC(C)C)c2c(N)n(Cc3ccccc3)c(=O)[nH]c2=O)c(C)o1 | . | . | 1 | -12 | . | -8
Clc1cccc(-c2ccc(C3Nc4cccc5cccc(c45)N3)o2)c1 | . | . | 15 | . | . | .
O=S(=O)(NCCN1CCCC1)c1ccc(Br)cc1 | . | . | -1 | 4 | . | 0
O=C(NCc1cccnc1)c1ccc(S(=O)(=O)N2CCCCC2)cc1 | 24 | 0 | 2 | 1 | 9 | 3
CCOc1ccc(/C=C/C(=O)OCC(=O)NCCc2ccc(OCC)c(OCC)c2)cc1OC | . | . | -2 | -5 | . | -2
O=C(c1cccs1)[C@@H]1[C@@H]2C(=O)N(Cc3ccc4c(c3)OCO4)C(=O)[C@@H]2C2c3ccccc3C=CN21 (some centres undefined) | -7 | -3 | 39* | 43* | -75 | 48*
CCCn1c(SCC(=O)Nc2cc(C(=O)O)ccc2C)nc2sc3c(c2c1=O)CCC3 | . | . | 6 | 0 | . | 3
Cc1ccc(-c2nnc(SCC(=O)N/N=C/c3ccc(C)s3)n2-c2ccc(C)cc2)cc1 | 23 | -5 | 8 | -6 | 97* | 0
Cc1ccc(C(=O)C(C(=O)/C=C/c2ccccc2)=C2SCCCS2)cc1 | 2 | 58* | 0 | 9 | 3 | 6
Cc1cc(NC(=O)NC(C)(C(F)(F)F)C(F)(F)F)no1 | 4 | . | 6 | -4 | -20 | 1
N=C1/C(=C\c2coc3ccc(O)cc3c2=O)C(=O)N=C2SC=CN12 | 45 | . | 55* | -23 | -28 | 61*
CCOC(=O)C1=C(O)/C(=C/N(C)C)N=C1C | 7 | 1 | 23 | 32 | -19 | 36*
O=C1/C(=C/c2ccncc2)SC(=S)N1Cc1ccccc1 | 5 | . | -1 | 11 | 4 | 3
Cc1cc(SCC(=O)N/N=C/c2ccc(O)cc2O)nc2ccccc12 | . | . | -5 | 13 | . | 2
COCCN1C=C2C(=O)C(C)(OC(=O)CCC(=O)OC)C(=O)C(Br)=C2C=C1c1ccc(OC)cc1 (centres undefined) | . | . | 18 | 44* | . | 37*
COc1ccc(/C=C(\C#N)C(=O)Nc2cccc3ncccc23)cc1OC | 55* | . | 0 | 18 | -38 | 17
Cc1cc(=O)cc(C)n1-c1ccccc1N | . | . | 4 | 11 | . | 4
O=C(c1cc(F)c(F)c(F)c1F)N1CCN(C(=O)C2CCCO2)CC1 (centres undefined) | . | . | 0 | . | . | .
SMILES | Mcl1-Noxa inh | Bim-Mcl-1 | GLD-1 TGE inh | MCL1 BIM primary | Mcl1-Bid inh | Bcl-xL primary
COc1ccc(-c2ccc(/C=C3/C(=N)N4C(C)=CSC4=NC3=O)o2)c([N+](=O)[O-])c1 | 59* | -1 | 2 | 8 | 17 | 13
CCN1CCCc2cc(CN(CCN3CCOCC3)C(=S)Nc3cccc(OC)c3)ccc21 | 60* | 1 | 7 | 26 | -93 | 21
O=C1C(Cc2ccccc2)Nc2ncnc(N3CCN(c4ccccc4)CC3)c2N1Cc1ccc(Cl)cc1 (centres undefined) | . | . | -10 | -5 | . | -1
COc1cccc(CNC(=O)CCC2CCCN(c3cc(C)nc(N4CCCC4)n3)C2)c1 (centres undefined) | 15 | -6 | 5 | -6 | -16 | -5
O=C(CSc1nnc(Cc2ccccc2)o1)N1CCc2ccccc21 | 13 | 1 | 4 | 5 | -15 | 1
Nc1nnc(SCC(=O)N2CCN(c3ccccc3)CC2)n1-c1ccccc1 | 41 | 0 | 11 | 2 | 97* | -4
C[C@H](CO)N1C[C@H](C)[C@@H](CN(C)S(C)(=O)=O)Oc2c(NC(=O)C3CC3)cccc2C1=O | . | . | 4 | . | . | .
CCCCCCCC/C=C\CCCCCCCC(=O)O | 63* | . | 2 | 4 | -74 | 4
CCC(=O)N1CCc2cc(S(=O)(=O)CCC(=O)N3CCN(c4ccc(C(C)=O)cc4)CC3)ccc21 | . | . | 3 | 2 | . | 5
CCOc1cc(CNc2ccc3[nH]c(=O)[nH]c3c2)ccc1OCC(=O)NC(C)(C)C | 44 | 3 | 6 | 22 | -11 | 25
OC(CNC1CCCCC1)COCCOc1ccc(Br)cc1 (centres undefined) | 21 | 49* | -3 | 5 | -8 | 3
CCN(CC)CCNC(=O)c1ccc(CS(=O)(=O)c2ccc(Br)cc2)o1 | 9 | -2 | 1 | 0 | 58* | -4
Cc1ccc(C)c(S(=O)(=O)c2c[nH]c(=S)[nH]c2=O)c1 | . | . | -2 | 12 | . | 12
CCn1c(C)c(C)c2cc(C(=O)NC3CCCCCC3)ccc21 | . | . | 3 | -9 | . | -4
CC(=O)Nc1ccc2[nH]c3ccccc3c2c1 | -18 | -1 | -5 | 3 | -28 | 5
CC1CCC(NC(=O)CCCn2sc3ccccc3c2=O)CC1 (centres undefined) | . | . | -5 | 0 | . | 4
Cc1ccc(N=C2NC(=O)/C(=C/C=C/c3ccco3)S2)cc1 | 82* | 3 | -7 | 16 | -47 | 8
O=C(O)c1ccc(N2C(=O)/C(=C/c3ccc(-c4ccc([N+](=O)[O-])cc4)o3)C=C2c2ccccc2)cc1 | 108* | 3 | -7 | -48 | 99* | -9
O=C(Cc1ccc(-c2ccccc2)cc1)NC1CCCC1 | 8 | 45* | 6 | 3 | -10 | -2
Cc1nc2ccccc2c2c(N)c3ccccc3n12 | 27 | 3 | 26 | 22 | -19 | 35*
O=C(Nc1nc2ccccc2s1)c1cc(-c2ccco2)nc2ccccc12 | 59* | -3 | -7 | 16 | 63* | 9
CCC[N+](C)(C)C(C)C(OC(C)=O)c1ccccc1 (centres undefined) | 31 | . | 1 | -16 | 2 | -17
CC(CCc1ccccc1)NC(=O)C1CCN(S(=O)(=O)c2ccc(F)cc2)CC1 (centres undefined) | . | . | -1 | -11 | . | -6
